Compounds with a hit are over-represented: about 3.9% of the library has one in this group of screens.
BoNT-A LC inh2: BoNT/A light chain protease inhibitors, primary screen, biochemical, flow cytometry, MLPCN library. Botulinum neurotoxin type A light chain protease (Clostridium botulinum A str. ATCC 3502). multiplex microsphere protease substrate cleavage. inhibition, % at 10 µM. hit rate 0.17% among 360,000; also: plate controls were buffer without enzyme for full effect and enzyme alone for no effect
SARS 3CLpro inh: SARS-CoV 3CLpro protease inhibitors, primary screen, biochemical, quenched FRET | Replicase polyprotein 1ab (Severe acute respiratory syndrome coronavirus), P0C6X7 | recombinant SARS-CoV 3CLpro, quenched FRET peptide cleavage | inhibition, % at 6 µM | hit rate 0.14% among 290,000; in the data active = inhibition above about 12%
BoNT F protease: BoNT/F light chain protease inhibitors, primary screen, biochemical, flow cytometry, MLPCN library | Multiplex microsphere protease cleavage assay | inhibition, % at 10 µM | hit rate 0.22% among 360,000 | AID 588497, 2011; in the data active = inhibition above about 35%, passing the limit was not always enough; inconclusive = no clear call, values can overlap the other calls; also: plate controls were buffer without enzyme for full effect and enzyme alone for no effect
Bead autofluor: compound fluorescence in toxin protease inhibitor counterscreen. compound autofluorescence counterscreen, microsphere flow cytometry; active compounds read high. fluorescence intensity (concentration not given with the values). hit rate 3.1% among 360,000; in the data active = fluorescence intensity above about 16000; inconclusive = no clear call, values can overlap the other calls
Anthrax LF inh2: Bacillus anthracis LF protease inhibitors, primary screen, biochemical, multiplex microsphere, MLPCN library. inhibition, % at 10 µM. multiplex microsphere protease cleavage assay. hit rate 0.12% among 360,000; also: plate controls were buffer without enzyme for full effect and enzyme alone for no effect
Target sequence (P15917 whole entry, looked up): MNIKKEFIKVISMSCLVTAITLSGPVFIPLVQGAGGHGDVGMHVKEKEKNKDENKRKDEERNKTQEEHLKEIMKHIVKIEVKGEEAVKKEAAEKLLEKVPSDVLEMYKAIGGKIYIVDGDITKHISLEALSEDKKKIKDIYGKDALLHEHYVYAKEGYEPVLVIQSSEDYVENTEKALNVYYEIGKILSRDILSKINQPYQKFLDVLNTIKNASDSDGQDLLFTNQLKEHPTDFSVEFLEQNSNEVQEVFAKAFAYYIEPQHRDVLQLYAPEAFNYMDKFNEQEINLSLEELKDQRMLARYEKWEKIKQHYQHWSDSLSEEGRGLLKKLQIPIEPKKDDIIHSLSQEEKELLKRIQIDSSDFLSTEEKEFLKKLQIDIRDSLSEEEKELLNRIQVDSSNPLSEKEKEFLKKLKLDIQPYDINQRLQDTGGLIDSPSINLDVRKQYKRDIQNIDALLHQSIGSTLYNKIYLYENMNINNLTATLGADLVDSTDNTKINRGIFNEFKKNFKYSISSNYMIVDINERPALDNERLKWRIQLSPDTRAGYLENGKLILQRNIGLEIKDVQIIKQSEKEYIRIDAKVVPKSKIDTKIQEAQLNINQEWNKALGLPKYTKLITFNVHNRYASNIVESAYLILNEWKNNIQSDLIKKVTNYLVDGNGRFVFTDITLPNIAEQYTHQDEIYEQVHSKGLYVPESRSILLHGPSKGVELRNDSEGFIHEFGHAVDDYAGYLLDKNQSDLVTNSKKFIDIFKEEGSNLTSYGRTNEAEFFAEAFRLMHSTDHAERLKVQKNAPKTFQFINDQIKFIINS
CCHF vOTU inh: CCHFV vOTU protease inhibitors, primary screen, biochemical, Pep-AMC substrate, fluorescence; Crimean-Congo hemorrhagic fever virus L polyprotein viral ovarian tumor (vOTU) protease …; AID 651958, 2012; inhibition, % at 11.5 µM; hit rate 0.55% among 370,000; in the data active = inhibition above about 30%; also: 0% = vehicle wells with enzyme and 100% = no enzyme wells
* marks the source's active call; other numbers are inactive results. Rule as the data show it, unless noted: active = inhibition above about 30%; inconclusive = no clear call, values can overlap the other calls; inactive = below that.

Screening COc1ccc(CN2C[C@]3(C=C(C)Cn4c(=O)n(-c5ccccc5)c(=O)n43)N(C(=O)OCc3ccccc3)C2=NC(=O)c2ccccc2)c(OC)c1 returned CCHF vOTU inh 7.
For COC(=O)c1cc(=O)nc2sc(-c3ccc(F)cc3)nn12 the results were BoNT-A LC inh2 -1, SARS 3CLpro inh 3, BoNT F protease -6, Bead autofluor 8601 and Anthrax LF inh2 -1.
Cc1ccc2c(c1)CCCN2C(=O)c1ccc2c(c1)OCO2 was read as BoNT-A LC inh2 -1, SARS 3CLpro inh 4, BoNT F protease -2, Bead autofluor 23514*, Anthrax LF inh2 -1 and CCHF vOTU inh 7.
For O=C1c2cnc3nc(SCc4cccc(Cl)c4)nn3c2CC2c3ccccc3CCN12 (centres undefined) the results were BoNT-A LC inh2 0, SARS 3CLpro inh -2, BoNT F protease -1, Bead autofluor 21140*, Anthrax LF inh2 0 and CCHF vOTU inh -6.
For COc1cc(C(=S)N2CCCCC2)ccc1O the results were BoNT-A LC inh2 0, SARS 3CLpro inh -6, BoNT F protease -8, Bead autofluor 7223, Anthrax LF inh2 -4 and CCHF vOTU inh -2.
For Cc1nn(-c2ccccc2)c(C)c1C(=O)OCC(=O)N1CCN(S(=O)(=O)c2ccccc2)CC1 the results were BoNT-A LC inh2 inconclusive, SARS 3CLpro inh 6, BoNT F protease 1, Bead autofluor 21834*, Anthrax LF inh2 -3 and CCHF vOTU inh 3.
COc1cccc(CNCC(O)(c2ccc(Cl)cc2)c2ccc(Cl)cc2)c1 was read as BoNT-A LC inh2 0, SARS 3CLpro inh 1, BoNT F protease -12, Bead autofluor 23322*, Anthrax LF inh2 -3 and CCHF vOTU inh 6.
Screening CC(=O)N1[C@@H](CO)[C@@H](c2ccc(-c3cccc(F)c3)cc2)[C@@H]1CNCC1CCC1 returned CCHF vOTU inh -3.
COc1nc(OC)nc(N2CCC(C(=O)NCc3cccs3)CC2)n1 was read as BoNT-A LC inh2 inconclusive, SARS 3CLpro inh -7, BoNT F protease 3, Bead autofluor 21111*, Anthrax LF inh2 0 and CCHF vOTU inh -5.
Screening O=C(CSc1nnc(-c2cccs2)n1Cc1ccco1)Nc1ccc(OCc2ccccc2)cc1 returned CCHF vOTU inh 13.
For Cn1c(=O)c2c(ncn2CC(=O)OCc2ccccc2)n(C)c1=O the results were BoNT-A LC inh2 -2, SARS 3CLpro inh -2, BoNT F protease 12, Bead autofluor inconclusive, Anthrax LF inh2 0 and CCHF vOTU inh -10.
`O=C(CCN1C(=O)c2ccc(Br)cc2C1=O)NC1CCCCC1` gave BoNT-A LC inh2 1, SARS 3CLpro inh 1, BoNT F protease -4, Bead autofluor 5555, Anthrax LF inh2 -4 and CCHF vOTU inh -1.
Screening CC(C)C[C@H]1COc2cccc(F)c2S(=O)(=O)N1Cc1cn(Cc2ccc(F)cc2)nn1 returned CCHF vOTU inh -3.
`Cc1c(NS(=O)(=O)c2ccc3[nH]c(=O)[nH]c3c2)c(=O)n(-c2ccccc2)n1C` gave BoNT-A LC inh2 6, SARS 3CLpro inh 0, BoNT F protease 6, Bead autofluor 20240*, Anthrax LF inh2 1 and CCHF vOTU inh -7.
`CCOC(=O)N1CCC(Nc2c(-c3ccc(C)cc3)c(=O)c2=O)CC1` gave BoNT-A LC inh2 0, SARS 3CLpro inh 2, BoNT F protease 12, Bead autofluor 4037, Anthrax LF inh2 0 and CCHF vOTU inh 5.
COc1ccc(Br)cc1C(=O)Nc1ccccc1-c1ccccc1 was read as BoNT-A LC inh2 -15, SARS 3CLpro inh -5, BoNT F protease -15, Bead autofluor 28074*, Anthrax LF inh2 -3 and CCHF vOTU inh -1.
Screening O=[N+]([O-])c1ccc(NCCCN2CCC(C(O)(c3ccccc3)c3ccccc3)CC2)cc1 returned CCHF vOTU inh 22.
Cc1ccc(-n2c(SCC(=O)Nc3ccccc3-c3ccccc3)nnc2-c2cnccn2)cc1 was read as CCHF vOTU inh 11.
`S=c1[nH]nc(-c2cccnc2)n1/N=C/c1ccc(Br)s1` gave BoNT-A LC inh2 1, SARS 3CLpro inh -3, BoNT F protease -4, Bead autofluor 7393, Anthrax LF inh2 -3 and CCHF vOTU inh 26.
Screening CCCCn1c(SCC(=O)Nc2cc(C)on2)nc2ccsc2c1=O returned BoNT-A LC inh2 0, SARS 3CLpro inh -4, BoNT F protease 5, Bead autofluor 11106, Anthrax LF inh2 -8 and CCHF vOTU inh -8.
`O=C(NCCc1ccccn1)c1n[nH]c(=O)c2ccccc12` gave BoNT-A LC inh2 -3, SARS 3CLpro inh -2, BoNT F protease -4, Bead autofluor 22070*, Anthrax LF inh2 -1 and CCHF vOTU inh 0.
Screening Cc1cccc(NS(=O)(=O)c2ccc(C3CCCCC3)cc2)n1 returned BoNT-A LC inh2 -2, SARS 3CLpro inh 2, BoNT F protease -3, Bead autofluor 22937*, Anthrax LF inh2 0 and CCHF vOTU inh -3.
COc1cc(F)ccc1Oc1cccc2c1S(=O)(=O)N([C@H](C)c1ccccc1)C[C@@H](COCc1ccccc1)O2 was read as CCHF vOTU inh -6.
For COC(=O)CN1CCN(C(=O)c2nocc2C)CC1 the results were CCHF vOTU inh -6.
Screening CCNC(=S)N/N=C/c1ccc(OCC(=O)Nc2ccc(C)cc2)cc1 returned BoNT-A LC inh2 -1, SARS 3CLpro inh -1, BoNT F protease -5, Bead autofluor 20930* and Anthrax LF inh2 -4.
`COc1ccc(CN(CC2CCCO2)S(=O)(=O)c2ccc(C(=O)O)cc2)cc1OC` (centres undefined) gave BoNT-A LC inh2 -1, SARS 3CLpro inh 2, BoNT F protease -2, Bead autofluor 23567*, Anthrax LF inh2 0 and CCHF vOTU inh -10.
CCSc1ccccc1C(=O)N1CCN(Cc2ccc3c(c2)OCO3)CC1 was read as BoNT-A LC inh2 3, SARS 3CLpro inh 0, BoNT F protease 0, Bead autofluor 22336*, Anthrax LF inh2 -9 and CCHF vOTU inh 2.
O=C(Nc1ccsc1C(=O)NC1CCCCC1)c1ccccc1 was read as BoNT-A LC inh2 inconclusive, SARS 3CLpro inh 0, BoNT F protease -2, Bead autofluor 20407*, Anthrax LF inh2 -1 and CCHF vOTU inh -2.
CCOC(=O)C1=C(C)NC(=O)C(C#N)C1c1ccco1 (centres undefined) was read as BoNT-A LC inh2 inconclusive, SARS 3CLpro inh 4, BoNT F protease -17, Bead autofluor 18722*, Anthrax LF inh2 -1 and CCHF vOTU inh -7.
`COc1ccc2c(c1)c(=O)oc1cc(OCC(=O)N3CCCC(C)C3)ccc12` (centres undefined) gave BoNT-A LC inh2 0, SARS 3CLpro inh 1, BoNT F protease 4, Bead autofluor 2969, Anthrax LF inh2 -2 and CCHF vOTU inh -65.

Source: PubChem (several laboratories)
